# High-throughput results: PubChem BioAssay, National Center for Advancing Translational Sciences (NCATS)
# Shiga toxin inh = inhibitors of Shiga toxin in Vero cells | Vero cells, Shiga toxin protein synthesis inhibition reporter | inhibition, % at 38.7 µM | 290,000 tested, 9.2% active | AID 2315; in the data active = inhibition mostly above about 28%, no sharp cut-off; inactive = mostly below about 43%; note: 0% is about no effect
# CHX counter = counter-screen hit for Shiga toxin inhibitors, cycloheximide | AID 2314 | cell reporter, cycloheximide protein synthesis inhibition counterscreen | 300,000 tested, 12% active | max response, %; in the data active = max response mostly above about 13%, no sharp cut-off; inactive = mostly below about 14%; note: read at 38.3 µM for the half of the compounds with a filed dose; 0% is about no effect
# Pf growth 48h = inhibits P. falciparum growth in the first generation, 48 h. P. falciparum luciferase growth in erythrocytes, 48 h. Potency, µM (titrated, usually from 28.7 µM), inactives show top-dose activity change, negative = inhibition, actives largely listed as inhibitors. 310,000 tested, 5.9% active. AID 504832; note: potency is the fitted concentration of half-maximal effect; % is set by controls: 0 for no effect and ±100 for the full control effect
#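 Luciferase-expressing P. falciparum in infected erythrocytes (2% hematocrit, 0.1% parasitemia final) in RPMI 1640/0.5% Albumax were exposed to compound for 48 hours at 37 C, 5% CO2; growth read as luminescence.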
# Pf growth 96h = P. falciparum growth inhibition at 96 hours; AID 504834; 320,000 tested, 6.9% active; Potency, µM (highest dose often 28.7 µM), without a hit: at the highest dose activity change, negative = inhibition, usual class: inhibitors; P. falciparum luciferase reporter growth, 96 h; note: potency is the fitted concentration of half-maximal effect; % is set by controls: 0 for no effect and ±100 for the full control effect
#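 Readout is luminescence from an integrated firefly luciferase in P. falciparum. Red cells, 2% hematocrit and 0.05% parasitemia final, were cultured with compound through two parasite generations (96 hours) at 37 C, 5% CO2.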
# Starred values were filed as active, the others as inactive; ? = inconclusive; nt = no result given; [ ] = another dose, or the depositor's remark. Rows were chosen to be rich in hits. Some 21% of all compounds tested hit in one or more screens of this group. Unless noted, calls come from the whole dose curve; as a rule, active = well fitted inhibition curve with a large enough effect; inconclusive = small, poorly fitted or top-dose-only effect, or another doubt; inactive = no such curve, though single readings can be large or run the other way.
SMILES,Shiga toxin inh,CHX counter,Pf growth 48h,Pf growth 96h
Cc1nnc(SCC(=O)Nc2ccc(N3CCN(S(C)(=O)=O)CC3)cc2)o1,5,-8,30%,19%
CCCCNC(=S)NNC(=O)c1ccoc1C,50,19*,14%,77%
O=c1cc(-c2ccccc2)n(S(=O)(=O)c2ccccc2)o1,-9,16*,5%,nt
COc1ccc(/C=N/NC(=O)c2[nH]c(C)c(C(=O)N/N=C/c3ccc(OC)cc3)c2C)cc1,-9,1,49%,27%
COc1ccc(NC(=O)COc2coc(CN3CCCc4ccccc43)cc2=O)cc1,nt,nt,2%,?
Cc1cccc(NC(=O)C2CCN(S(=O)(=O)c3c(C)c(C)cc(C)c3C)CC2)n1,nt,nt,?,-18%
Cc1cccc(OCCCN2CCCCCC2)c1,-10,1,-13%,3%
CCC(CC)c1nnc(NC(=O)C2CCCO2)s1 (configuration not stated),17,19*,42%,?
O=C(NC1CCCC1)C(c1ccc(Cl)cc1)N1CCc2ccccc21 (configuration not stated),4,-6,nt,5.9µM*
CN1CCc2cc(Cl)c(O)cc2[C@H]2c3ccccc3CC[C@@H]21,nt,nt,12µM*,9.5µM*
COc1ccc(C(=O)N2CCCCCC2)cc1OC1CCN(C(C)C)CC1,-23,-2,9%,?
Cc1ccc2c(c1)c(N=Nc1cccc(C(=O)O)c1)c(O)n2C,60*,16*,37%,?
COc1ccc(C(=O)NC(=S)NCc2ccco2)cc1OC,-8,-1,0%,7.4µM*
FC(F)(F)c1cc(-c2ccccn2)nc2cc(-c3ccccc3)nn12,-6,1,3%,?
O=C(Nc1c(-c2cccs2)nc2ccccn12)c1ccccc1F,-4,-2,-5%,-25%
Clc1ccc(COc2ccccc2CNCc2cccnc2)cc1,-13,-5,nt,4.7µM*
OCCNCCCCOc1ccc(OCc2ccccc2)cc1,86*,34*,-19%,29%
CC(=O)/C=C(\C)Nc1ccc(-c2cnc(-c3ccccc3)o2)cc1,130*,83*,114%,155%
CCC(=O)Nc1nnc(-c2cccs2)s1,9,14,5%,35%
Cc1cc(NC(=O)Cc2ccc(Br)cc2)no1,18,5,-12%,?
COCCn1c(C)cc(/C=N/NC(=O)c2cc3ccccc3cc2O)c1C,nt,nt,3.7µM*,9.3µM*
CCNc1nc(NC(C)C)nc(Oc2ccc(=O)n(C)n2)n1,-8,1,-2%,26%
CCN(CC)C(=O)c1ccccc1NC(=O)CN1C(=O)c2ccccc2C1=O,8,-1,-7%,3%
N/C(=N\OC(=O)Cc1ccc(Cl)cc1)c1ccncc1,28,-2,?,4%
Cc1cc(C(=O)CSc2nn(-c3ccccc3)c(=S)s2)c(C)n1Cc1ccco1,13,12,?,nt
SMILES,Shiga toxin inh,CHX counter,Pf growth 48h,Pf growth 96h
CC(C)CNC(=S)NC(=O)c1ccc(Cl)cc1Cl,54*,43*,-7%,-6%
CCN1CCN(Cc2ccc(NC(=O)c3cc(NC(=O)c4ccc5n[nH]nc5c4)cc(OC)c3)cc2C(F)(F)F)CC1,13,-3,4.1µM*,2.3µM*
CCOC(=O)C1CCCN(c2ccc(NC(=O)c3snc4c(=O)[nH]c(C)nc34)cc2)C1 (configuration not stated),-9,6,?,0.93µM*
Cc1ccccc1N1C(=O)CN(Cc2sccc2C)C1=S,7,-4,-20%,-13%
CCN(CC)C(=N)/C(C#N)=N/Nc1ccccc1,93*,39*,67%,41%
Cc1ccc(Cl)cc1N1CCN(C2CCCCC2NS(=O)(=O)c2ccccc2)CC1 (configuration not stated),-5,-5,?,19%
CCSc1nc2ccccc2n1C(=O)/C=C/c1ccc(OC)c(OC)c1,-1,13*,1%,27%
O=c1ccc(-c2nc3ccccc3n2Cc2ccc(Cl)cc2)c[nH]1,-1,-12,5.9µM*,9.3µM*
Cc1cccc2cc(C(c3nnnn3CC3CCCO3)N3CCCc4ccccc43)c(=O)[nH]c12 (configuration not stated),30,-3,9.3µM*,-19%
CCN(CC)CC(=O)Nc1nc(-c2ccc(Cl)cc2)cs1,12,7,nt,7%
COc1cc(/C=C2\SC(=O)N(c3ccc(O)cc3)C2=O)cc(OC)c1OC,-17,0,-5%,-2%
Cc1cccn2c(=O)nc(SCC(=O)Nc3ccc4c(c3)OCO4)nc12,nt,nt,?,31%
COc1cccc(NC(=O)N2C3CCCC2CC(NC(=O)C2CC2)C3)c1 (configuration not stated),-12,7,-21%,1.5µM*
O=C(c1ccc2c(c1)OCO2)N1CCc2ccccc21,59*,29,7%,?
COc1cc(NC(=O)COC(=O)CNC(=O)C2CCCCC2)cc(OC)c1,nt,nt,23%,18%
Cc1ccc2oc(C(=O)Nc3nonc3C)c(C)c2c1,67*,28*,57%,-15%
CCCn1c(SCC(=O)N2CCCC2=O)nc2ccccc2c1=O,nt,nt,-5%,21%
CCn1c(=O)c2cc(C(=O)NCCN(C)C)sc2c2ccccc21,-6,-4,-4%[0.00184 µM],0%
CCOC(=O)N1CCN(C(=O)c2ccc3nc4ccsc4c(=O)n3c2)CC1,5,-1,2%,8.3µM*
O=C(Nc1ccc(Cl)cc1C(F)(F)F)C(Sc1nnc(-c2cccs2)o1)c1ccccc1 (configuration not stated),89*,29*,6%,?
COc1cccc2cc(C(=O)Nc3cccnc3N3CCOCC3)c(=O)oc12,8,0,18%,nt
COc1ccc2c(c1)-c1c(sn(-c3ccc(OC)c(OC)c3)c1=S)C(C)(C)N2,-15,-2,?,10µM*
O=C(c1ccc(-n2cccn2)cc1)N1CCc2c([nH]c3ccccc23)C1c1ccccn1 (configuration not stated),-6,9,?,-13%
CCC1CCCCN1CCCNC(=O)C1CCN(Cc2nc(-c3ccc(Cl)cc3)oc2C)CC1 (configuration not stated),-5,-1,5.2µM*,-11%
CN1[C@@H]2CC[C@H]1CC(OC(=O)[C@@H](O)c1ccccc1)C2 (some centres not stated),nt,nt,-15%,-20%
C=CCOc1c(CNc2nccs2)cccc1OCC,14,0,-18%,nt
Cc1cccc(NC(=O)CSc2nc3ccccc3nc2N2CCCC2)c1C,15,5,?,?
Cc1noc(C)c1CC(=O)N1CCCC(C(=O)c2ccc(C(C)(C)C)cc2)C1 (configuration not stated),-5,0,?,?
CCN=c1scc(-c2cccs2)n1/N=C/c1cc(OC)ccc1O,41,51*,115%,13%
